Active and inactive are the calls of the source.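 Rule for the calls: active = compound that blocked FSH-driven cAMP in FSH receptor cells, giving a fitted IC50; inactive = the rest.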

Sequence of Follicle-stimulating hormone receptor (Homo sapiens) (P23945 whole entry, looked up): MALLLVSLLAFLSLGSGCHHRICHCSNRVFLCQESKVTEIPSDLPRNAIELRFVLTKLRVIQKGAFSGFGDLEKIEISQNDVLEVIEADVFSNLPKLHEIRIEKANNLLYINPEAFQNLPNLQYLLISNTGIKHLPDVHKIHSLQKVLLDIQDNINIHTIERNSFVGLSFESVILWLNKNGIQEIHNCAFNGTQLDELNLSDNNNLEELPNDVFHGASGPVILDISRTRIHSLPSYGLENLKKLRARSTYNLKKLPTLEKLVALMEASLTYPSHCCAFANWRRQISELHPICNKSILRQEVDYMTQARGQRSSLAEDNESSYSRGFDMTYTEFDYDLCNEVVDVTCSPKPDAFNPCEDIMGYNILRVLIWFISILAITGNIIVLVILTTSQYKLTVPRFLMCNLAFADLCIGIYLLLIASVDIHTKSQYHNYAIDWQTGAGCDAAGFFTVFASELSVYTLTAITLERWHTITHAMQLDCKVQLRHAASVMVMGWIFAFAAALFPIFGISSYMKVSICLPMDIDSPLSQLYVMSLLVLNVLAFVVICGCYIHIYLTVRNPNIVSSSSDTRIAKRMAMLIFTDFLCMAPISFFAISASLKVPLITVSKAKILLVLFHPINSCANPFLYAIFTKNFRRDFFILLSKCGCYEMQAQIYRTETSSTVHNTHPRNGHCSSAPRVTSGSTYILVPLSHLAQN

This assay has as its target Follicle-stimulating hormone receptor (Homo sapiens) (UniProt P23945). As to the kind of experiment: Counterscreen for antagonists of the thyroid stimulating hormone receptor: ELISA activity in a Follicle Stimulating Hormone receptor cell line. To be noted: HEK293-FSHR, FSH-induced cAMP ELISA chemiluminescence. From the text:
TSH is an alpha/beta heterodimeric glycoprotein hormone secreted from the anterior pituitary gland which belongs to the glycoprotein hormone family. The actions of TSH are mediated by a seven-transmembrane receptor, which upon TSH binding couples preferentially to the G-alpha (s) protein (Gs), resulting in activation of adenylate cyclase and increase in cyclic adenosine 3', 5' monophosphate (cAMP). The TSH receptor (THSR) is mainly expressed in thyroid follicular cells and regulates their growth and function. This cell based assay was conducted on a TSHR transfected HEK 293 cell line, measuring cAMP stimulation using antibody-based Homogeneous Time Resolved Fluorescence (HTRF). Our goal is to identify small molecules that will inhibit (antagonize) the thyroid-stimulating hormone receptor (TSHR), a member of the 7 transmembrane-spanning receptor (7TMR) family of cell surface receptors. TSHR-mediated hyperthyroidism is important in thyroid pathology. The development of small molecule antagonists of TSHR may lead to therapeutic approaches for TSHR-mediated hyperthyroidism caused by constitutively activating mutations or stimulating auto-antibodies associated with Graves' disease. Graves' disease is the leading cause of hyperthyroidism and is caused by autoantibodies that stimulate TSHR (TsAbs) causing thyroid growth and unregulated overproduction of thyroid hormones and existing treatments have liabilities (agranulocytosis). In addition, TSHRs are known to be expressed in multiple extrathyroidal tissues including bone, brain, kidney, testis, fat and cells of the immune system but the role of the TSHR in these tissues is not clear. Therefore, TSHR antagonists/inverse agonists could be used as probes of extrathyroidal TSHR function. Finally, TSHR inverse agonists, which are a subclass of antagonists that inhibit agonist-independent (or basal or constitutive) TSHR signaling, could be used to inhibit TSH-independent signaling in patients with recurrent or metastatic thyroid cancer who are receiving thyroid hormone to suppress TSH. In order to confirm specificity of the compounds to the TSHR, a confirmatory assay was conducted on a similar family member, the Follicle Stimulating Hormone (FSH) receptor, transfected into a HEK 293 cell line, using an orthogonal detection technology to measure cAMP stimulation: an ELISA based cAMP competition assay using cAMP-Screen Direct System (Applied Biosystems, Foster City, CA).
Transiently transfected HEK-EM 293 cells or cells stably expressing FSHR were seeded into 96-well plates at a density of 7 x10^4 cells per well in DMEM containing 10% FBS. Cells were cultured for 24 h before incubation for 20 min in HBSS/10 mM HEPES (pH 7.4). To determine the effect of the compound on FSH induced FSHR activity, cells were incubated for 20 min with the compound in HBSS/HEPES without IBMX and subsequently for 40 min with bovine FSH (Sigma) and the compound in HBSS/HEPES supplemented with 1 mM IBMX at 37 C. The levels of cAMP in cells incubated in HBSS/HEPES without IBMX were subtracted in all experiments. After aspiration of the incubation medium, cells were lysed using lysis buffer of the cAMP-Screen Direct system (Applied Biosystems, Foster City, CA). The cAMP content of the cell lysate was determined using the method described in the manufacturer's protocol. The chemiluminescence signal was measured in a VICTOR3 V 1420 multilabel counter (PerkinElmer, Norwalk, CT). The potencies (EC50 and IC50) of the ligands were obtained from dose-response curves by data analysis with GraphPad Prism 4 for Windows.
(The purpose of a counterscreen is to sort out artefacts and off-target activity.)
Turning to `COc1ccc(C2Nc3ccccc3C(=O)N2Cc2ccco2)cc1COc1c(C)cc(NC(C)=O)cc1C` (stereo unspecified), the compound was called inactive.

For orientation: IC50 means the concentration that inhibits the measured activity by half. With `COc1ccc(C2Nc3ccccc3C(=O)N2Cc2ccco2)cc1CSc1c(C)cccc1C` (stereo unspecified), the IC50 was 14.6 µM (active).

As to `Cc1cccc(C)c1OCc1cccc(C2Nc3ccccc3C(=O)N2Cc2ccco2)c1` (stereo unspecified), the IC50 was 8.2 µM (active).

As to `CCc1cccc(CC)c1OCc1cc(C2Nc3ccccc3C(=O)N2Cc2ccco2)ccc1OC` (stereo unspecified), the result was inactive.

With `COc1ccc(C2Nc3ccccc3C(=O)N2Cc2cccnc2)cc1COc1c(C)cccc1C` (stereo unspecified), the IC50 is 32.7 µM (active).

Consider `COc1ccc(C2Nc3ccccc3C(=O)N2Cc2ccco2)cc1COc1c(C)cccc1C` (stereo unspecified), for which the IC50 was 4.55 µM (active).

Values taken from PubChem BioAssay AID504384 (National Center for Advancing Translational Sciences (NCATS), 2011).
